The whole screen tested about 16,000 compounds, of which about 5,800 (36%) were called active. Inconclusive results (about 23%) are left out. The call rests on the fitted dose curve; in most records, active means well fitted curve in the direction sought with a large enough effect; inconclusive means small, poorly fitted or top-dose-only effect, or effect the other way; inactive means no such curve, though single readings can be large or run the other way. The list shows a part of the results.
On the % scale 0 is the no-effect control and ±100 the full control effect.

The target in the assay is Cytochrome P450 2C19 (Homo sapiens) (UniProt P33261). The assay is described as follows: Cytochrome panel assay with activity outcomes. As to conditions: recombinant CYP, pro-luciferin dealkylation, luminescence, p450-cyp2c19; series mostly up to 57.1 µM; activity, negative = inhibition: at the top concentration.
Sequence of Cytochrome P450 2C19 (Homo sapiens) (P33261 whole entry, looked up): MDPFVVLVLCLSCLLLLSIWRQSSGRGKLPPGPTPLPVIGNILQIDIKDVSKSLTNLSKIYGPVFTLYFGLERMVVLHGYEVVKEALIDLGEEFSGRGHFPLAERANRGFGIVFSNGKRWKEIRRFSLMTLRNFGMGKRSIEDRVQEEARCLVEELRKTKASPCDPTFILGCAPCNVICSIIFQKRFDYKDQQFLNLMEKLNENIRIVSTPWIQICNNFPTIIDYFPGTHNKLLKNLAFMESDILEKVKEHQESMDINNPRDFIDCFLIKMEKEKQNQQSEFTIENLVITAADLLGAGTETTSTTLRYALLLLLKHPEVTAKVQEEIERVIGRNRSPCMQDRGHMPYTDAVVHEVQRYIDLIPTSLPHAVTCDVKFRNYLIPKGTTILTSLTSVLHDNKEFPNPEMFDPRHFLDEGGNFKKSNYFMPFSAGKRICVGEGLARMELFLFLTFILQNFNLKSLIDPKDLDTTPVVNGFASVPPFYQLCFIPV
In the case of `N#Cc1c(-c2ccccc2)nc(-c2ccccc2)[nH]c1=O`, the “activity, negative = inhibition” value is -24.4% (inactive).
The same measure, in the same setting: with `N#Cc1c(-c2ccccc2)cc(C2CC2)nc1SCC(=O)c1cccs1` the figure was -14.7% (inactive).
For the compound `C[C@@H](C(=O)Nc1ccc2ccccc2c1)[C@@H]1C[C@@]1(C)[C@@H](NC(=O)OCc1ccccc1)c1ccccc1`, the AC50 (in general, the concentration at which the activity in the assay is half-maximal) was 3.16 µM (active).
In the case of `N#CCCn1c(=O)c(-c2cccs2)nc2cnc(OCc3ccccc3)nc21`, the “activity, negative = inhibition” value is -9.15% (inactive).
With `Cc1ccc(-c2nn(-c3ccccc3)cc2/C=N/NS(=O)(=O)c2ccccc2)cc1`, the AC50 is 8.91 µM (active).
For `CN[C@H](CC(=O)O)C(=O)O`, the “activity, negative = inhibition” value is 10.2% (inactive).
Regarding `CCOC(=O)CSC1=C(C#N)C(c2sccc2C)C(C(C)=O)=C(C)N1` (configuration not stated), the AC50 was 1.78 µM (active).
Take `O=S(=O)(c1ccccc1)N1CCC2(CCN(Cc3ccccc3)CC2)CC1`: the “activity, negative = inhibition” value is -3.37% (inactive).
As for `Cc1noc(C)c1C(=O)N1CCC2(CCN(Cc3ccncc3)CC2)CC1`, the “activity, negative = inhibition” value is -40.9% (inactive).
For the compound `CCOC(=O)C1(S(=O)(=O)c2ccccc2)CCN(Cc2ccccc2)CC1`, the AC50 was 2.51 µM (active).
On to `CCCCOC(=O)c1ccc(NC(=S)NC(=O)c2c(Cl)cnn2C)cc1`, for which the AC50 was 15.8 µM (active).
For the compound `O=C(O)C1CCC(=O)N(C2CC2)C1c1ccccc1` (configuration not stated), the “activity, negative = inhibition” value was -8.66% (inactive).
On the same count and under the same terms, with `CC[C@@]1(O)C(=O)OCc2c1cc1n(c2=O)Cc2cc3c(CN(C)C)c(O)ccc3nc2-1` the figure was -16.8% [at 11.4 µM] (inactive).
With `Cc1ccc2nc(NC(=O)CSc3nc4c(c(=O)n3C)SC(C)C4)sc2c1` (configuration not stated), the AC50 was 5.62 µM (active).
Consider `Cc1ccc(CNC(=O)CCNS(=O)(=O)c2ccc3c(c2)c(=O)n(C)c(=O)n3C)cc1`, for which the “activity, negative = inhibition” value is -15.8% (inactive).
`O=C(NNC(=O)c1cc2cc3ccccc3nc2s1)c1cccc(C(F)(F)F)c1`: the “activity, negative = inhibition” value is -4.56% (inactive).
For the compound `COc1cc2nc(N3CCN(C(=O)OCc4ccccc4)[C@H](C(=O)NC(C)(C)C)C3)nc(N)c2cc1OC`, the “activity, negative = inhibition” value is -23.6% (inactive).
Regarding `CC(C)(C)N(NC(=O)Nc1ccccc1)C(=O)c1ccccc1Cl`, the AC50 is 11.2 µM (active).
As to `CC(=O)N[C@@H](Cc1c[nH]c2ccccc12)C(=O)OCc1cc(C(F)(F)F)cc(C(F)(F)F)c1`, the “activity, negative = inhibition” value is -35.8% (inactive).
As for `CN(C)C(=O)N1CCCC(C(=O)NCCc2ccccc2)C1` (configuration not stated), the “activity, negative = inhibition” value is -25.2% (inactive).
`Cc1ccc(C(=O)Nc2ccc3nccnc3c2)cc1`: the half-maximal activity concentration (AC50) was 14.1 µM (active).
Consider `Cc1ccc(SCC(=O)NNC(=O)C2CCCCC2)cc1`, for which the “activity, negative = inhibition” value was -27.7% (inactive).
For `COc1ccc(C(=O)Nc2cc(Cl)ccc2OC(=O)c2ccc(OC)cc2)cc1`, the half-maximal activity concentration (AC50) is 3.55 µM (active).
Take `c1ccc2c(c1)ncn2-c1ccc(-c2ccnc(-c3ccncc3)n2)cc1`: the half-maximal activity concentration (AC50) was 0.2 µM (active).
In the case of `COc1ccc(COC(=O)N/N=C2/C[C@@H](O)[C@@H](O)[C@@H]3[C@@H]4C(=O)N(C(C)(C)C)C(=O)[C@H]4CC[C@@H]23)cc1`, the activity, negative = inhibition is 1.08% [at 11.4 µM] (inactive).
Consider `COc1cccc(CNc2ccc(F)c(Cl)c2)c1O`, for which the AC50 was 3.16 µM (active).
Turning to `CC(N)=O`, the “activity, negative = inhibition” value is 18.4% (inactive).
On the same count and under the same terms, for `CCCNC(=O)OC[C@@H]1O[C@H](c2ccccc2)C=C[C@@H]1Oc1ccc(OC)cc1` the value was -44.8% [at 11.4 µM] (inactive).
On to `Cc1cccc(CNc2ncncc2-c2ccccc2C)c1`, for which the AC50 was 1 µM (active).
Turning to `CCOC(=O)[C@H](CCc1ccccc1)N[C@@H](C)C(=O)N1CCC[C@H]1C(=O)O`, the “activity, negative = inhibition” value was 32.5% [at 25.6 µM] (inactive).
Same read-out and setting: with `C/C(=N/O)[C@@H]1C[C@H](CC(=O)O)C1(C)C` the figure was 23% [at 11.4 µM] (inactive); with `COc1cc(=O)n(C)c2c(OC[C@@H](O)C(C)(C)O)cccc12`, 37.7% (inactive); with `C[C@H](CCC(=O)NCC(=O)O)[C@H]1CC[C@H]2[C@H]3[C@@H](C[C@@H](O)[C@]12C)[C@]1(C)CC[C@H](O)C[C@@H]1C[C@@H]3O`, -2.13% [at 25.6 µM] (inactive).
Turning to `N#C/C(=C\c1cn[nH]c1-c1ccccc1)C(=O)NC1CCCCCC1`, the concentration at half-maximal activity (AC50) was 17.8 µM (active).
`COc1ccc(COC(=O)N/N=C2/C[C@@H](O)[C@@H](O)[C@@H]3[C@H]4C(=O)N(c5ccc(F)cc5F)C(=O)[C@@H]4CC[C@@H]23)cc1`: the activity, negative = inhibition is -19.3% [at 11.4 µM] (inactive).
Turning to `CN(Cc1ccco1)c1ncncc1-c1cccc(C#N)c1`, the AC50 is 20 µM (active).
Same read-out and setting: with `CC/C=C\CC[C@H](OC(=O)c1ccc(Br)cc1)C1=CCCCC1=O` the figure was 2 µM (active).
With `O=S(=O)(c1cnccc1N1CCN(CCO)CC1)N1CCCC1`, the activity, negative = inhibition was 33.1% [at 11.4 µM] (inactive).
Regarding `CCCC(=O)NC(Nc1ccccc1F)C(Cl)(Cl)Cl` (configuration not stated), the AC50 is 2.82 µM (active).
Regarding `CCOC(=O)CC(=O)CSc1nnc2c(n1)[nH]c1ccccc12`, the AC50 is 14.1 µM (active).
On to `COc1ccc(N2C(=O)NC(NC(=O)c3ccncc3)(C(F)(F)F)C2=O)cc1` (configuration not stated), for which the half-maximal activity concentration (AC50) was 6.31 µM (active).
For `COC(=O)[C@@H]1C[C@H]1[C@@H](NC(=O)Oc1ccc(F)cc1)c1ccccc1`, the AC50 is 10 µM (active).
For the compound `COc1cc(NC(=O)c2cc(Cl)ccc2Cl)ccc1-c1cc2ccccc2oc1=O`, the AC50 was 0.794 µM (active).
Regarding `Cc1ccc(C(=O)N/N=C/c2sc(=O)n(Cc3cccc(C(=O)O)c3)c2Cl)cc1`, the “activity, negative = inhibition” value is 7.1% (inactive).
Regarding `CCOC(=O)NNc1nncc2ccccc12`, the “activity, negative = inhibition” value is -27.7% [at 25.6 µM] (inactive).
As for `O=C1CC(c2cccc(F)c2)SC(N(c2ccccc2)c2ccccc2)=N1` (configuration not stated), the AC50 is 5.01 µM (active).
As to `CCN(CC)Cc1c(O)ccc2c(=O)c(Oc3ccccc3OC)coc12`, the “activity, negative = inhibition” value is -9.67% (inactive).

The values are drawn from PubChem BioAssay AID1851 (National Center for Advancing Translational Sciences (NCATS), 2009).
